# Laboratory results: PubChem BioAssay (NCATS)
# Results filed as inconclusive are left out. Where a call stands in place of a potency, no number is given. The source made the active and inactive calls. Unless noted, the call rests on the fitted dose curve; in most records, active means well fitted curve in the direction sought with a large enough effect; inconclusive means small, poorly fitted or top-dose-only effect, or another doubt; inactive means no such curve, though single readings can be large; an effect the other way counts as inactive or inconclusive.
# Experiments:
# [1] = biological target: Alpha-galactosidase (Coffea arabica) (UniProt Q42656); test: Counterscreen for Glucocerebrosidase Inhibitors: qHTS Assay for Coffee Bean alpha-Galactosidase at pH 4.5 (AID 957); further: series mostly up to about 77 µM
# Summary of the method: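 Green coffee bean enzyme (2 nM final) was incubated with compounds (0.7 nM to 77 uM) and 4-methylumbelliferyl alpha-D-galactopyranoside (80 uM final) in 50 mM citric acid, 0.005% Tween-20, pH 4.5, 20 min at room temperature; AC50 from Hill fits.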
# [2] = biological target: Alpha-galactosidase (Coffea arabica) (UniProt Q42656); test: Counterscreen for Glucocerebrosidase Inhibitors: qHTS Assay for Coffee Bean alpha-Galactosidase at pH 5.9 (AID 998)
# Summary of the method: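 Compounds were titrated from 0.7 nM to 77 uM against green coffee bean alpha-galactosidase (2 nM) using 80 uM fluorogenic 4-methylumbelliferyl substrate. After 20 min at room temperature, reactions were stopped at pH 10 and read by fluorescence.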
# [3] = Validation screen for inhibitors of Lassa infection (AID 463096; calls by dose curve; further: potency means the concentration at half of the fitted maximal effect)
# Sequence of Alpha-galactosidase (Coffea arabica) (Q42656 whole entry, looked up): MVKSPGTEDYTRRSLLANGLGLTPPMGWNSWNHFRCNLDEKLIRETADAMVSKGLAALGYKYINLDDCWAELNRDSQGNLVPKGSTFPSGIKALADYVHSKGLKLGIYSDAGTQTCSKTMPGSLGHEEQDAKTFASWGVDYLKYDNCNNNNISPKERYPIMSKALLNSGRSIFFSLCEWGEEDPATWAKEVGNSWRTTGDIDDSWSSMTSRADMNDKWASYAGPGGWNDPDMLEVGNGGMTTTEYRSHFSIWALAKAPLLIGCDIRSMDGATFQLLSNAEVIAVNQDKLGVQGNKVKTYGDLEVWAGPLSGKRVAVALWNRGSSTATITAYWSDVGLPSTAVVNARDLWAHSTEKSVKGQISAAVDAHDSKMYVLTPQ
SMILES,outcome [1],outcome [2],Potency [3]
COc1ccccc1NC(=O)Nc1nc(-c2cccnc2)nc2ccccc12,inactive,inactive,inactive
C1CCC(N=C(NC23CC4CC(CC(C4)C2)C3)N2CCOCC2)CC1,inactive,inactive,inactive
Cc1cc(N)c2ccccc2[n+]1CCCCCCCCCCCCCC[n+]1c(C)cc(N)c2ccccc21,inactive,inactive,7.08 µM (active)
Nc1ncnc2c1c(-c1ccc(Oc3ccccc3)cc1)cn2C1CCCC1,inactive,inactive,inactive
NCCCCCCNS(=O)(=O)c1cccc2c(Cl)cccc12,inactive,inactive,inactive
O=C1C(SCCO)=C(SCCO)C(=O)c2ccccc21,inactive,inactive,5.01 µM (active)
NCCNS(=O)(=O)c1cccc2cnccc12,inactive,inactive,inactive
COc1[nH]c2ccc(F)cc2c1C(=O)OCC1CCN(CCNS(C)(=O)=O)CC1,inactive,inactive,inactive
COc1ccc2c(c1)c(CC(=O)N1CCOCC1)c(C)n2C(=O)c1ccc(Cl)cc1,inactive,inactive,inactive
CCCn1c(=O)c2[nH]c(-c3ccc(OCC(=O)Nc4ccc(C#N)cc4)cc3)nc2n(CCC)c1=O,inactive,inactive,inactive
Cn1cnc2c(NC3CCCC3)ncnc21,inactive,inactive,inactive
NC(=NCCC[C@H](N)C(=O)O)NO,inactive,inactive,inactive
COC(=O)c1c(-c2cc(OC)c(OC)c(OC)c2)c2ccc(OCc3ccccn3)cc2c(=O)n1-c1ccc(N)cc1,inactive,inactive,inactive
CC1(C)C(=O)N(CCN2CCC(C(=O)c3ccc(F)cc3)CC2)c2ccccc21,inactive,inactive,inactive
